# BRCA1 expr act – BRCA1 expression activation. MCF7-BRCA1-FFLuc reporter, luminescence, 48 h; response scale: scaled: vehicle 0%, 10 µM genistein 100%. Potency, µM (top dose mostly 46.1 µM), actives largely listed as activators. actives 1.1% (n = 380,000); note: nearly all actives have a fitted effect of over 80% in size
#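 First, MCF7-BRCA1-FFLuc cells (2000/well) attach for 2 h; next, compounds are pin-added and incubated 48 h at 37 °C; finally, luciferase reagent is added and luminescence read after 15 min.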
# PTHR1 agonist – activates the human parathyroid hormone receptor PTHR1 | Q03431 | HEK293 GP2 PTHR1 cells, GloSensor cAMP luminescence, 1 h | Potency, µM (titrated, usually from 115 µM), usual class: activators | actives 0.075% (n = 410,000); note: nearly all actives have a fitted effect of over 55% in size
# Target sequence (Q03431 whole entry, looked up): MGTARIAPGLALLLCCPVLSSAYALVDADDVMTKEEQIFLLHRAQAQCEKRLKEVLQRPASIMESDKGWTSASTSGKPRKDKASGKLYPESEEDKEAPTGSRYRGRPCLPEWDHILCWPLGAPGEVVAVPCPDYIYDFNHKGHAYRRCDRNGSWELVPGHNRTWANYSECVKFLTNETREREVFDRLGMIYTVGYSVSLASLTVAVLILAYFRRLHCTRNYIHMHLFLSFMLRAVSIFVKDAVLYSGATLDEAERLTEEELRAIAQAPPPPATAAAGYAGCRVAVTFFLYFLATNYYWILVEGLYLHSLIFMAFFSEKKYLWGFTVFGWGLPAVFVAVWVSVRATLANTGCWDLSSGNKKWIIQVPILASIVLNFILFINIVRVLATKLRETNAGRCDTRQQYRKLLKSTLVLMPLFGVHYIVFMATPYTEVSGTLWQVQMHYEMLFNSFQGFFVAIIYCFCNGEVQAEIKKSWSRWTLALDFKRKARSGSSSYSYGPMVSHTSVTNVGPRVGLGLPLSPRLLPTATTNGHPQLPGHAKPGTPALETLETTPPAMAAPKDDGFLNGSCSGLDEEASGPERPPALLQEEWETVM
#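 HEK-293-derived GP2 cells expressing PTHR1 and a GloSensor cAMP reporter, 3,000/well, plated overnight, given luciferin plus IBMX (each 0.5 mM as added) for 1 h at 37 °C, then compound for 1 h at 37 °C. Luminescence was read after 15 min at room temperature.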
# Mito fusion yeast – mitochondrial division inhibition or fusion activation | S. cerevisiae fusion-defective mutant growth rescue, CellTiterGlo 48 h | AID 485298 | actives 0.23% (n = 320,000) | Potency, µM (highest dose often 46.1 µM), actives largely listed as activators; note: nearly all actives have a fitted effect of over 45% in size
#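 Luminescent cell viability in 1536-well qHTS format served as the measure of rescued growth in ts fusion-mutant S. cerevisiae cultured on non-fermentable YPEG for 48 hours at 37C.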
# BCR signal inh – blocks chronic active B-cell receptor signaling; ABC-DLBCL IkBa-CBG/CBR reporter, luminescence ratio, 4 h; Potency, µM (top dose mostly 46.1 µM), actives largely listed as inhibitors; AID 493014; actives 0.05% (n = 340,000); active = well fitted inhibition curve with a large enough effect in the signal ratio, with a control signal flat, not every such curve was filed as active; inconclusive = small, poorly fitted or top-dose-only effect, or effect the other way, or a change in a side signal; the % refers to the signal ratio
#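 Compounds up to 46 uM were incubated four hours with TMD8 cells whose green CBG68 luciferase is fused to IkappaBalpha; red CBR luminescence normalised the signal, and concentration-effect curves were fitted to fusion, red and ratio data.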
# TCR act – T cell receptor activation. 330,000 tested, under 10 active. primary human leukocytes, anti-CD3, IL-2 HTRF, 48 h. Potency, µM (doses to about 9.22 µM), hits mostly activators. AID 504894
#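 Activity was scored as IL-2 release from primary human leukocytes given only a TCR signal (a-CD3 beads) plus compound for 48 hr. Detection used a two-antibody HTRF format read at 665nm.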
# IL2 activator – activates IL-2 in a cell-based reporter assay; IL-2 activation reporter assay, cell-based qHTS; stimulated with anti-CD3/CD4/CD28 beads; in transgenic mouse T cells; activation, % (series mostly up to about 46 µM); actives 0.065% (n = 360,000); AID 652025; in the data active = activation above about 50%; inconclusive = mostly about 30% to 49%
#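 Unstimulated transgenic mouse T cells, 750 per well, received compound and, after 60 minutes, anti-CD3/anti-CD4 bead plus anti-CD28 stimulation. EGFP and DsRed were quantified after 18 hours.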
# Numbers stand for hits; n = inactive; u = inconclusive; x = no result given. A selection: hits, their analogues and other compounds. The true share with any hit is near 1.3%. Unless noted, calls come from the whole dose curve; as a rule, active = well fitted curve in the direction sought with a large enough effect; inconclusive = small, poorly fitted or top-dose-only effect, or another doubt; inactive = no such curve, though single readings can be large; an effect the other way counts as inactive or inconclusive.
SMILES,BRCA1 expr act,PTHR1 agonist,Mito fusion yeast,BCR signal inh,TCR act,IL2 activator
Cc1oc2cc3oc(=O)c(CCC(=O)NC4CC4)c(C)c3cc2c1C,6.31µM,n,n,n,n,n
CCCCCC(=O)Nc1ccc2oc(-c3cncc(Br)c3)nc2c1,n,n,n,u,x,n
COc1cccc(CNC(=O)N2CCc3c(sc4c3CCCC4)C2c2ccc(F)cc2)c1 (stereo not drawn),x,n,x,x,x,x
Cc1cccc(N(Cc2ccccc2)C(=O)CN2C(=O)NC3(CCCC3)C2=O)c1,n,n,n,n,n,n
COc1ccc2[nH]c(-c3ccccc3)cc2c1,3.55µM,n,n,n,n,n
COC(=O)c1ccc(NC(=O)Nc2cccc(F)c2)cc1,n,n,n,n,n,n
CSc1ccccc1-c1nnc(-c2ccc(Cl)cc2Cl)o1,7.9µM,n,n,u,n,n
CCCCN(CCCC)c1ccc(Cn2ccc3ccccc32)cc1,n,x,x,x,x,x
O=C1C(c2cc(=O)c3ccccc3[nH]2)=C(O)c2ccccc21,n,n,n,u,n,n
c1ccc2c(C3CCO3)cccc2c1 (stereo not drawn),n,n,n,n,n,n
CC(C)n1nnc(-c2ccc(OCc3ccccc3F)cc2)n1,4.47µM,n,n,n,n,n
c1ccc(CSCc2cn3ccccc3n2)cc1,2.82µM,n,n,n,n,n
Cc1ccccc1NC(=O)CCN1C(=O)c2ccccc2Sc2ncccc21,x,n,x,x,x,x
Cc1cccc(C(=O)OCC(=O)c2ccc3c(c2)OCCO3)c1O,6.31µM,n,x,u,n,n
COc1cc(NC(=O)c2ccccc2Cl)ccc1NC(=O)c1cccs1,6.3µM,n,n,n,n,n
Cc1cc(-c2ccc(C(=O)O)s2)cnc1N,7.08µM,n,n,u,n,n
COc1ccc(CCn2c(=N)c(S(=O)(=O)c3ccc(Cl)cc3)cc3c(=O)n4ccccc4nc32)cc1,n,n,n,n,n,80
O=c1[nH]c(SCc2ccc(Cl)cc2)nc2ccsc12,4.5µM,n,n,u,n,n
O=C(NCc1ccccn1)c1ccc(-c2ccccc2)cc1,13µM,n,n,u,n,n
COC(=O)c1ccccc1NC(=O)/C=C/c1cc(OC)c(OC)c(OC)c1,n,n,n,16µM,n,n
Brc1ccc(-c2nc(-c3cccnc3)no2)o1,3.98µM,n,n,u,n,n
O=C(CN(C(=O)CCC(=O)Nc1nccs1)c1cccc(F)c1)NCc1ccccc1,n,n,n,n,n,n
O=C(NNC(=O)c1c(O)c2ccccc2[nH]c1=O)c1ccccc1Br,n,n,n,u,n,n
OCC1OC(n2cnc3c(N4CCCCC4)ncnc32)C(O)C1O (stereo not drawn),n,n,x,x,n,n
COc1ccc(/C=N/NC(=O)c2ccc(CSc3nc(C)cc(C)n3)cc2)cc1O,n,n,n,16µM,n,n
SMILES,BRCA1 expr act,PTHR1 agonist,Mito fusion yeast,BCR signal inh,TCR act,IL2 activator
CCN(CC)c1ccc(CNc2ccc3c(c2)ncn3CC)cc1,n,n,n,u,n,n
Cc1ccc2c(c1)sc1nc(=O)n(-c3ccc(Cl)cc3)c(=O)n12,n,n,n,u,n,n
COc1ccc(Cc2nc3ccc(C(=O)NCc4cccc(C)n4)cc3o2)cc1OC,n,n,x,x,x,n
Cc1ccc2c(COC(=O)c3n[nH]c4ccccc34)cc(=O)oc2c1,3.2µM,n,n,u,n,n
COc1cccc(C(=O)NC2=NCCS2)c1OC,13µM,n,n,u,n,n
CCCCOc1ccc(C(=O)N2CCC(C)CC2)cc1,n,n,n,n,n,n
CN(Cc1ccccc1)c1nc(N)c([N+](=O)[O-])c(NCc2ccccc2)n1,n,n,11µM,u,n,n
Cc1cc(C(Br)(Br)Br)nc2ccccc12,n,x,x,x,x,x
C=C(C)CNC(=O)c1ccc2nc(Cc3ccc(OC)cc3)oc2c1,10µM,n,n,n,x,n
O=C(NCc1ccco1)c1cc(-c2cccc(Cl)c2)on1,u,n,n,n,n,n
c1ccn(-c2ccc(-c3ccn[nH]3)cc2)c1,5µM,n,u,u,n,n
Cc1cc(C(=O)COC(=O)c2ccc3c(c2)OCO3)c(C)n1Cc1cccs1,5.01µM,n,n,n,n,n
COc1cc2c(C(=O)N3CCN(C)CC3)c(C)oc2cc1Br,n,n,n,n,n,n
Clc1ccc(Cn2cc3c(n2)-c2cc4ccccc4n2C3)cc1,n,x,x,x,x,x
Nc1nc(N)c2c(OCc3ccc(C(F)(F)F)cc3)cccc2n1,n,x,x,x,x,x
Cc1cccc(NC(=O)C2CCN(S(=O)(=O)c3c(C)nn(C)c3C)CC2)n1,n,n,n,n,n,n
CC1CCN(C(=S)NCCc2ccccc2)CC1,7.1µM,n,n,u,n,n
O=C(NCCC(=O)N1CCC2(CC1)NCCc1[nH]cnc12)c1cccc(Cl)c1,n,n,n,n,n,n
Cc1ccc(NC(=O)C(=O)NNC(=O)c2cccs2)cc1,n,n,n,u,n,n
O=[N+]([O-])c1ccc2c(c1)S(=O)(=O)C=C2,x,x,n,x,x,x
Cc1ccc(C)c(Cn2nc(C)n3c(cc4cc(C)ccc43)c2=O)c1,n,n,x,x,x,x
Cc1cccc(-c2noc(CSc3ccccc3)n2)c1,3.2µM,n,n,u,n,n
O=C(Nc1ccc(Cl)cn1)c1cc2c(s1)-c1ccccc1OC2,5.62µM,n,n,n,n,n
O=C(Nc1ccc(Br)cc1)Nc1ccccc1F,u,n,n,u,n,n
O=C(C[n+]1ccccc1Br)c1ccc(Cl)cc1,n,x,x,x,x,x
SMILES,BRCA1 expr act,PTHR1 agonist,Mito fusion yeast,BCR signal inh,TCR act,IL2 activator
C(=N\N1CCN(c2ccccn2)CC1)/c1ccccn1,11µM,n,n,u,n,n
COc1ccc(/C=C/C(=O)Nc2cccc(C(C)=O)c2)cc1,4.5µM,n,n,u,n,n
Cc1cc2c(cc1C)NC(=O)CC(c1ccccc1)=N2,3.16µM,n,x,x,n,n
Cc1ccn2c(Cc3ccccc3)c(-c3ccc(Br)cc3)nc2c1,u,n,x,x,x,n
CCN(CC)C(=O)c1cc2c(=O)n3cccc(C)c3nc2s1,n,n,n,n,n,n
CCOC(=O)c1cc2cc(OC)ccc2[nH]1,5.6µM,n,n,n,n,n
CCCCN(CCCC)c1ccc(C=Nc2ccc(/C=C/c3ccnc4ccccc34)cc2)cc1C,n,x,x,x,x,x
CC(=O)c1ccc(NC(=O)C2CC(c3ccc(F)cc3)=NO2)cc1 (stereo not drawn),n,n,n,n,n,n

# Assay outcomes: PubChem BioAssay, National Center for Advancing Translational Sciences (NCATS)
